Assay outcomes: PubChem BioAssay, National Center for Advancing Translational Sciences (NCATS)
In the library only some 18% were active in any assay of this set; here they are far more common.
HepG2 viability: kills HepG2 cells in TGF-b inhibitor counter-screen. HepG2 CAGA-GFP viability, ATP luminescence, 18 h. Potency, µM (series often up to 46.1 µM), inactives show at the highest dose activity change, negative = cytotoxicity, hits mostly cytotoxic. hit rate 0.76% among 410,000; also: potency is read from the fitted curve at half-maximal effect
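CellTiter-Glo luminescence gave cytotoxicity after 18 hours at 37 degrees C. The cells were HepG2 CAGA-GFP in 1% FBS DMEM, stimulated with 500 pg/mL TGF-beta after compound addition. %Activity was normalised to no-cell wells (complete cell-killing) and DMSO (no toxicity), and curves were fitted and classified.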
TGFb SMAD3 inh: TGF-b pathway inhibition | HepG2 CAGA-GFP TGF-b/SMAD3 reporter, GFP fluorescence, 18 h; TGF-beta stimulated, 500 pg/mL final | Potency, µM (top dose mostly 46.1 µM), for the others: at the top dose activity, negative = inhibition, usual class: inhibitors | hit rate 1.2% among 410,000; also: potency is read from the fitted curve at half-maximal effect; % is scaled to controls: 0 for no effect and ±100 for the full control effect; nearly all actives have a fitted effect of over 65% in size
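Inhibition of TGF-beta-driven CAGA-GFP reporter expression in HEPG2 cells is measured by cellular GFP fluorescence after 18 h stimulation with 500 pg/mL recombinant TGF-beta in 1% FBS medium at 37 degrees C.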
TDP1 cell CPT: DT40-hTDP1 cell growth loss with CPT | chicken DT40 Tdp1-/-;hTDP1 cells + 20 nM CPT, ATP luminescence, 48 h | Potency, µM (doses to about 46.2 µM), without a hit: at the highest dose activity change, negative = growth inhibition, hits mostly inhibitors | hit rate 12% among 420,000; also: potency is read from the fitted curve at half-maximal effect; % is scaled to controls: 0 for no effect and ±100 for the full control effect; nearly all actives have a fitted effect of over 55% in size
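Cell growth measured by CellTiter-Glo luminescence after a minimum 48 h, 37 C compound exposure with 20 nM CPT in Tdp1-knockout DT40 cells stably expressing hTDP1, seeded 400/well; qHTS titration format.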
TDP1 cell noCPT: qHTS for Inhibitors of human tyrosyl-DNA phosphodiesterase 1 (TDP1): qHTS in cells in absence of CPT. AID 686978, 2013. Potency, µM (titrated, usually from 46.2 µM), without a hit: at the highest dose activity change, negative = growth inhibition, usual class: inhibitors. DT40 Tdp1-/- hTDP1 cells, no CPT, ATP luminescence, 48 h. hit rate 15% among 420,000; also: potency is read from the fitted curve at half-maximal effect; % is scaled to controls: 0 for no effect and ±100 for the full control effect; nearly all actives have a fitted effect of over 55% in size
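Luminescent ATP content (CellTiter-Glo) served as the growth readout. Knockout chicken DT40 cells expressing human TDP1 were exposed to compounds without camptothecin for a minimum 48 hr at 37 °C.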
TDP1 block: blocks human tyrosyl-DNA phosphodiesterase 1. recombinant TDP1, AlphaScreen DNA substrate cleavage. Potency, µM (top dose mostly 130 µM), without a hit: at the top dose activity change, negative = inhibition, usual class: inhibitors. hit rate 0.28% among 350,000; also: potency is read from the fitted curve at half-maximal effect; % is scaled to controls: 0 for no effect and ±100 for the full control effect; nearly all actives have a fitted effect of over 40% in size
Target sequence (Q9NUW8 whole entry, looked up): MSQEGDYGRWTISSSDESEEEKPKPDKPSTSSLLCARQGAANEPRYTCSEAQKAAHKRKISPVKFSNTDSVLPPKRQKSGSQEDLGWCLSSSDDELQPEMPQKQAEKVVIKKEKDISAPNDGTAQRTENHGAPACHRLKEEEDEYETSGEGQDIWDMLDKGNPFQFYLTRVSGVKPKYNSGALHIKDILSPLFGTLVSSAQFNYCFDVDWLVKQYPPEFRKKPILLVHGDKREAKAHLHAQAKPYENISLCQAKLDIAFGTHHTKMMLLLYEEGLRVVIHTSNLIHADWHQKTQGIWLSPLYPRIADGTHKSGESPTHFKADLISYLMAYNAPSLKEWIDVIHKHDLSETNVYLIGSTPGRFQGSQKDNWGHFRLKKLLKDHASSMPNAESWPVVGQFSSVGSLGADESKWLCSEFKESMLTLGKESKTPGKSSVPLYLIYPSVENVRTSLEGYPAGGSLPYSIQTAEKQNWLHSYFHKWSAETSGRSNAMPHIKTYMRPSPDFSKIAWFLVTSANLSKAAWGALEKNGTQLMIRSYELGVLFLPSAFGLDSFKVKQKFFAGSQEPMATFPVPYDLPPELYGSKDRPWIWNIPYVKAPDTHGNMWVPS
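Steps: enzyme plus compound, 15 min RT; add biotin/phosphotyrosine-FITC oligonucleotide (15 nM final), react 5 min; add donor/acceptor beads (10 ug/ml final), 10 min; read AlphaScreen. Tdp1 at 1 nM final.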
IL-1B inflam inh: inhibitors of inflammasome signaling (IL-1 beta secretion); hit rate 4.7% among 360,000; activity change, % at 57.5 µM; THP-1 LPS/ATP IL-1B secretion, AlphaLISA, 16 h; active compounds read low; AID 743279; in the data active = activity change below about -50%; inconclusive = mostly about -30% to -49%; also: % is scaled to controls: 0 for no effect and ±100 for the full control effect
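Secreted IL-1B measured by AlphaLISA bead assay after 16 h compound exposure of THP-1 cells; compounds (final up to 57.5 uM) added 1 h before LPS (250 ng/mL) and ATP (1.25 mM) stimulation; lower signal means less secretion.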
* hit, by the source's call; i = inactive; ? = inconclusive; nt = no result shown; [ ] = another dose, or the depositor's remark. Unless noted, calls follow the shape of the dose curve; as a rule, active = well fitted curve in the direction sought with a large enough effect; inconclusive = small, poorly fitted or top-dose-only effect, or another doubt; inactive = no such curve, though single readings can be large; an effect the other way counts as inactive or inconclusive.

SMILES | HepG2 viability | TGFb SMAD3 inh | TDP1 cell CPT | TDP1 cell noCPT | TDP1 block | IL-1B inflam inh
CC(=O)C1=C(O)C(=O)N(c2ccc(Br)cc2)C1c1ccc(Br)cc1 (stereo not given) | -11% | -16% | 1% | 7% | 9% | 48
Cc1ccc(CNC(=O)Cn2nnc(C(=O)Nc3ccc(Br)cc3)c2N)cc1 | -2% | 6% | ? | -10% | 1% | 11
Cn1nnnc1SCCCNCc1cc(Cl)ccc1OCc1ccccc1 | -43% | ? | ? | ? | 4% | nt
O=C(N/N=C/c1ccc(O)c(O)c1)NC12CC3CC(CC(C3)C1)C2 | -34% | -7% | 12µM* | 15µM* | nt | -82*
Cc1cccc(C)c1OCC(C)N (stereo not given) | 2% | 15% | -2% | 2% | 8% | -24
CCOc1ccccc1CNC(=O)c1ccccc1NC(=O)C1=CSCCO1 | 1% | 4% | ? | 26µM* | 5% | -9
C=C1NN(CC2CC2)C(=O)N1c1ccc(OCc2ccccc2)cc1 | -34% | -2% | ? | 13µM* | nt | nt
COc1ccc(-c2cn3c(C)c(C(=O)Nc4cc(NC(C)=O)ccc4OC)sc3n2)cc1 | -1% | -4% | 13µM* | 9.2µM* | -1%[56.1 µM] | 5
O=C(CSc1nnc(-c2ccc(O)cc2)n1Cc1ccco1)c1ccccc1 | 2% | 7% | -18% | ? | 4% | -16
CN(C(=O)c1cccc(NC(=O)Cc2ccc(NC(=O)C3CCN(S(=O)(=O)c4cccc([N+](=O)[O-])c4)CC3)cc2)c1)C1CCCCC1 | 1% | 12% | ? | ? | nt | 13
COc1ccc(-c2c(C)nn3c(N4CCN(Cc5ccccc5)CC4)cc(C)nc23)cc1OC | -18% | ? | 23µM* | 23µM* | 3% | 8
Cc1nc(C)c(-c2ccc(SCC(=O)Nc3cccc(C)c3C)nn2)s1 | -30% | -12% | 16µM* | 21µM* | 0% | nt
CCN(CC)CCN(C(=O)c1cc2ccccc2cc1OC)c1nc2ccc(OC)cc2s1 | -28% | ? | ? | 18µM* | 16% | ?
COc1cc(/C=C2\SC(=S)N(CCC(=O)N3CCCCC3)C2=O)cc(OC)c1OC | -2% | 1% | 16µM* | ? | 0%[0.0935 µM] | -101*
CCC(C)Nc1nc(-c2cccc(OC)c2O)nc2ccccc12 (stereo not given) | -9% | ? | ? | ? | 12% | -74*
COc1cccc(CNC(=O)c2c(OC)cc(=O)n3c2CCN(C(=O)c2ccoc2C)CC3)c1 | nt | nt | 10% | -1% | nt | nt
COc1cccc(C(=O)Nc2cc(NC(=O)c3cccs3)ccc2C)c1 | 1% | -24% | -24% | -19% | 6.3µM* | -25
Cc1ccc(Cn2c(C)c(CNC(C)c3ccccc3)c(C(=O)O)c2C)cc1 (stereo not given) | -11% | 4% | ? | 26µM* | 0% | nt
O=C(Nc1cccc(F)c1)N1CCC2(CC1)CCN(C(=O)c1ccco1)CC2 | nt | nt | 3% | ? | nt | nt
COc1ccc(-c2nc3sc(CCNC(=O)C(=O)Nc4c(C)cccc4C)c(C)n3n2)cc1 | -7% | 15% | -6% | -13% | -8% | nt
COc1ccc(S(=O)(=O)N2CCOCC2)cc1NC(=O)Cc1ccsc1 | 10% | 4% | 1% | -5% | 0% | 20
O=C(C(c1ccccc1)c1ccccc1)N1CCC(c2nc(-c3ccccc3Cl)no2)CC1 | -30% | -13% | 23µM* | ? | nt | -13
COc1cc2c(cc1OC)CN(C(=O)c1ccncc1)CC2 | -6% | 20% | 5% | 6% | nt | 6
CC(/C=C/c1ccc(O)cc1)=N/O | -67% | 25% | 15µM* | 21µM* | 6%[56.1 µM] | -24
CC12C(=O)N(Cc3ccco3)C(=O)C1C1c3ccccc3C2c2ccccc21 (stereo not given) | -19% | 6% | ? | 23µM* | -2% | -5
SMILES | HepG2 viability | TGFb SMAD3 inh | TDP1 cell CPT | TDP1 cell noCPT | TDP1 block | IL-1B inflam inh
N#CCCN1CCN(S(=O)(=O)c2ccc(S(=O)(=O)N3CCOCC3)cc2)CC1 | -1% | 22% | 11% | -1% | 3% | -12
O=S(=O)(c1ccccc1)N1CCN(c2ccnc3cc(Cl)ccc23)CC1 | -30% | ? | 16µM* | ? | 0% | -86*
O=C(Nc1nnc(-c2ccccc2)o1)c1cc(Cl)sc1Cl | -13% | -14% | 7.3µM* | 9.2µM* | 6% | 0
O=C(Nc1cc(Oc2ccc(Cl)cc2)cc([N+](=O)[O-])c1)c1ccco1 | -37% | ? | ? | 16µM* | 5% | -8
COc1ccc(C(CCN2CCOCC2)c2c(OC)cc(OC)c3c(-c4ccccc4)cc(=O)oc23)cc1 (stereo not given) | -36% | ? | 6.5µM* | 8.2µM* | 5%[56.1 µM] | ?
CN(c1ccccc1C(=O)NCc1ccccc1Cl)S(=O)(=O)c1ccccc1 | -4% | 5% | ? | ? | nt | 0
CCCc1nccn1S(=O)(=O)c1cc(Br)ccc1OC | -27% | 0% | -11% | -29% | 5% | nt
NC(=O)Cn1c(=O)n(CCCCCC(=O)NCc2ccc(F)cc2)c(=O)c2sccc21 | 4% | 14% | 5% | -1% | 1% | nt
O=C(c1cc(-c2ccccn2)nc2c(Cl)cccc12)N1CCN(S(=O)(=O)c2ccccc2)CC1 | -1% | 8% | ? | 21µM* | 1% | -22
O=C1[C@H]2[C@H]3[C@H](O)[C@H](O)C/C(=N/OC[C@@H](O)COCc4ccco4)[C@@H]3CC[C@@H]2C(=O)N1C1CCCCC1 | nt | nt | nt | nt | 5%[21 µM] | nt
